# Laboratory results: PubChem BioAssay AID1159580 (chemical genetic matrix, 2015)
# Values joined by “and” are separate entries in the source; they are usually repeats but may differ in a detail not shown here. Equal entries are not always repeated. In all, about 5,500 compounds went through this assay and about 2,000 (36%) were called active. Another 18% or so got no clear call; they are omitted. Some of the results follow. Unmarked numbers belong to inactive results. Rule as the data show it: active = normalized growth mostly below about 0.91 (no sharp cut-off); inconclusive = no clear call, values can overlap the other calls; inactive = mostly above about 0.92.
# Assay: chemical genetic growth profiling, strain panel (AID 1159580);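 also: tested at 20 µM; growth read once vehicle control cultures reached saturation at 30 °C; 1 = growth at the plate median or of vehicle wells; lower values mean less growth of the strain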
# Details: S. cerevisiae deletion strains, growth OD
structure (smiles),measurement,setting,value
CCc1nc(N)nc(N)c1-c1ccc(Cl)cc1,normalized growth,"locus YAL013W, strain DEP1, active compounds read low",1.02
same,normalized growth,"locus YAL021C, strain ccr4, active compounds read low",0.951
same,normalized growth,"locus YAL026C, strain drs2, active compounds read low",0.967
same,normalized growth,"locus YAL030W, strain snc1, active compounds read low",0.977
same,normalized growth,"locus YBL061C, strain skt5, active compounds read low",0.97
same,normalized growth,"locus YBR009C, strain hhf1, active compounds read low",0.997
same,normalized growth,"locus YBR021W, strain FUR4, active compounds read low",1.02
same,normalized growth,"locus YBR023C, strain chs3, active compounds read low",0.999
same,normalized growth,"locus YBR171W, strain sec66, active compounds read low",0.969
same,normalized growth,"locus YBR229C, strain ROT2, active compounds read low",1.01
same,normalized growth,"locus YBR231C, strain swc5, active compounds read low",0.971
same,normalized growth,"locus YBR279W, strain paf1, active compounds read low",0.994
same,normalized growth,"locus YCL011C, strain gbp2, active compounds read low",0.978
same,normalized growth,"locus YCL016C, strain dcc1, active compounds read low",0.997
same,normalized growth,"locus YCL029C, strain bik1, active compounds read low",0.988
same,normalized growth,"locus YCL061C, strain MRC1, active compounds read low",0.958
same,normalized growth,"locus YCL069W, strain vba3, active compounds read low",0.986
same,normalized growth,"locus YCR088W, strain abp1, active compounds read low",0.977
same,normalized growth,"locus YDL005C, strain med2, active compounds read low",0.972
same,normalized growth,"locus YDL035C, strain GPR1, active compounds read low",0.995
same,normalized growth,"locus YDL040C, strain nat1, active compounds read low",0.973
same,normalized growth,"locus YDL074C, strain BRE1, active compounds read low",0.987
same,normalized growth,"locus YDL101C, strain DUN1, active compounds read low",1
same,normalized growth,"locus YDL134C, strain PPH21, active compounds read low",1.01
same,normalized growth,"locus YDL185W, strain tfp1, active compounds read low",1
same,normalized growth,"locus YDL192W, strain arf1, active compounds read low",1
same,normalized growth,"locus YDR001C, strain nth1, active compounds read low",0.969
same,normalized growth,"locus YDR069C, strain doa4, active compounds read low",0.898 (active)
same,normalized growth,"locus YDR101C, strain arx1, active compounds read low",0.987
same,normalized growth,"locus YDR137W, strain rgp1, active compounds read low",1.02
same,normalized growth,"locus YDR150W, strain NUM1, active compounds read low",1.01
same,normalized growth,"locus YDR159W, strain sac3, active compounds read low",0.955
same,normalized growth,"locus YDR162C, strain NBP2, active compounds read low",1.01
same,normalized growth,"locus YDR195W, strain ref2",0.979
same,normalized growth,"locus YDR297W, strain sur2, active compounds read low",0.987
same,normalized growth,"locus YDR318W, strain mcm21, active compounds read low",0.976
same,normalized growth,"locus YDR334W, strain swr1, active compounds read low",0.936
same,normalized growth,"locus YDR335W, strain msn5, active compounds read low",0.973
same,normalized growth,"locus YDR388W, active compounds read low",0.974
same,normalized growth,"locus YDR392W, strain spt3, active compounds read low",1.02
same,normalized growth,"locus YDR502C, strain sam2, active compounds read low",0.996
same,normalized growth,"locus YEL003W, strain gim4, active compounds read low",0.97
same,normalized growth,"locus YEL037C, strain rad23, active compounds read low",0.969
same,normalized growth,"locus YEL061C, strain CIN8 (second series), active compounds read low",0.966
same,normalized growth,"locus YEL061C, strain CIN8, active compounds read low",1.01
same,normalized growth,"locus YER015W, strain faa2, active compounds read low",0.985
same,normalized growth,"locus YER016W, strain bim1, active compounds read low",1.01
same,normalized growth,"locus YER110C, active compounds read low",0.999
same,normalized growth,"locus YER111C, strain swi4, active compounds read low",0.983
same,normalized growth,"locus YER155C, strain BEM2 (second series), active compounds read low",0.933
same,normalized growth,"locus YER155C, strain BEM2, active compounds read low",1.01
same,normalized growth,"locus YER167W, strain BCK2, active compounds read low",1.01
same,normalized growth,"locus YFR010W, strain ubp6, active compounds read low",0.931
same,normalized growth,"locus YGL078C, strain dbp3, active compounds read low",1
same,normalized growth,"locus YGL086W, strain mad1, active compounds read low",0.994
same,normalized growth,"locus YGL167C, strain pmr1, active compounds read low",0.981
same,normalized growth,"locus YGL173C, strain kem1, active compounds read low",0.982
same,normalized growth,"locus YGL227W, strain vid30, active compounds read low",0.959
same,normalized growth,"locus YGL240W, strain doc1, active compounds read low",0.97
same,normalized growth,"locus YGL248W, strain PDE1, active compounds read low",1.01
same,normalized growth,"locus YGL253W, strain hxk2, active compounds read low",0.97
same,normalized growth,"locus YGR078C, strain PAC10, active compounds read low",1
same,normalized growth,"locus YGR135W, strain pre9, active compounds read low",0.979
same,normalized growth,"locus YGR229C, strain SMI1, active compounds read low",1.01
same,normalized growth,"locus YGR252W, strain gcn5, active compounds read low",0.981
same,normalized growth,"locus YHR013C, strain ard1, active compounds read low",0.886
same,normalized growth,"locus YHR027C, strain rpn1, active compounds read low",0.976
same,normalized growth,"locus YHR030C, strain SLT2, active compounds read low",1.01 and 1.05
same,normalized growth,"locus YHR079C, strain IRE1 (second series), active compounds read low",0.987
same,normalized growth,"locus YHR079C, strain IRE1, active compounds read low",1.07
same,normalized growth,"locus YHR094C, strain hxt1, active compounds read low",1
same,normalized growth,"locus YHR129C, strain ARP1, active compounds read low",1.01
same,normalized growth,"locus YHR142W, strain chs7, active compounds read low",0.95
same,normalized growth,"locus YHR200W, strain rpn10, active compounds read low",1
same,normalized growth,"locus YIL066C, strain RNR3, active compounds read low",1.01
same,normalized growth,"locus YIL073C, strain SPO22, active compounds read low",1.31
same,normalized growth,"locus YIL125W, strain kgd1, active compounds read low",1.01
same,normalized growth,"locus YIR030C, strain dcg1, active compounds read low",1
same,normalized growth,"locus YJL092W, strain hpr5, active compounds read low",0.956
same,normalized growth,"locus YJL095W, strain BCK1 (second series), active compounds read low",0.979
same,normalized growth,"locus YJL095W, strain BCK1, active compounds read low",0.982 and 1.04
same,normalized growth,"locus YJL115W, strain asf1, active compounds read low",0.961
same,normalized growth,"locus YJL129C, strain trk1, active compounds read low",0.927
same,normalized growth,"locus YJL134W, strain LCB3, active compounds read low",1.01
same,normalized growth,"locus YJL154C, strain vps35, active compounds read low",0.954
same,normalized growth,"locus YJL164C, strain tpk1, active compounds read low",1
same,normalized growth,"locus YJL166W, strain qcr8, active compounds read low",0.944
same,normalized growth,"locus YJL168C, strain set2, active compounds read low",1
same,normalized growth,"locus YJL187C, strain SWE1 (second series), active compounds read low",0.982
same,normalized growth,"locus YJR043C, strain POL32, active compounds read low",0.992
same,normalized growth,"locus YJR066W, strain TOR1, active compounds read low",0.994
